# Measurements published in PubChem BioAssay AID2535 (National Center for Advancing Translational Sciences (NCATS), 2010).
# The source made the active and inactive calls. Calls come from the whole dose curve; as a rule, active = well fitted curve in the direction sought with a large enough effect; inconclusive = small, poorly fitted or top-dose-only effect, or effect the other way, or another doubt; inactive = no such curve, though single readings can be large or run the other way.
# Biological target: Pyruvate kinase PKLR (Homo sapiens) (UniProt P30613)
# Assay: Secondary Concentration-Response Assay for Activators of Human Liver Pyruvate Kinase: for Probe SAR
# Conditions: purified hPK-L, ATP production, Kinase-Glo luminescence; series mostly up to 58.3 µM
# Summary of the method: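 Luciferase-coupled luminescence (Kinase-Glo) reports ATP made by 0.1 nM hPK-L from 0.5 mM PEP (at Km) and 0.1 mM ADP (about 10-fold below Km); pH 7.2 imidazole buffer, 1 h room temperature, in concentration-response format.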
# Chain of Pyruvate kinase PKLR (Homo sapiens) (P30613 whole entry, looked up): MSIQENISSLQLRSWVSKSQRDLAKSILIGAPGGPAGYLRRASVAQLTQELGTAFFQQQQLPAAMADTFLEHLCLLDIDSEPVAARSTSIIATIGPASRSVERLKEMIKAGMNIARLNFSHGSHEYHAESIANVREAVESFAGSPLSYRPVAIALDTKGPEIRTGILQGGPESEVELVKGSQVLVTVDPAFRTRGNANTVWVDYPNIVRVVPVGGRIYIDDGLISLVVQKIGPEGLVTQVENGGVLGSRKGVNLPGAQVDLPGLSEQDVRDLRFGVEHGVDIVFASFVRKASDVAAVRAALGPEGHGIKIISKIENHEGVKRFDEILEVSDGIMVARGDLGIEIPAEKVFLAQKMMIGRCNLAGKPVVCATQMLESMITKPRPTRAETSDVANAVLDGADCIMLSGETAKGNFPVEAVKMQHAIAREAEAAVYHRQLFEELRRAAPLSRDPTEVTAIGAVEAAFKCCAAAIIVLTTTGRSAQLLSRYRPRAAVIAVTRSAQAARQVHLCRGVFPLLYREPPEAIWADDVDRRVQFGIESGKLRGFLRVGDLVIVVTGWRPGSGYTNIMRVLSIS
row,Compound,outcome
1,Cc1ccc(N(C)S(=O)(=O)c2ccc3c(c2)CCC(=O)N3)cc1C,inactive
2,O=C1c2ccccc2C(=O)N1c1cc(=O)c2ccccc2[nH]1,inactive
3,COc1cc(F)c(S(=O)(=O)N2CCCN(S(=O)(=O)c3cccc(N)c3)CC2)c(F)c1,inactive
4,O=C1CCc2cc(S(=O)(=O)Nc3ccc(F)c(Cl)c3)ccc2N1,inactive
5,COc1ccccc1N1C(=O)c2ccccc2C1=O,inactive
6,Cc1nc(-c2ccc(S(=O)(=O)Nc3ccc(C)c(C)c3)s2)cs1,inactive
7,Cc1c(Cl)cccc1NS(=O)(=O)c1cc2c(cc1Cl)CCC(=O)N2,inactive
8,Cc1ccc(N2C(=O)c3ccccc3C2=O)c(C)c1,inactive
9,Cc1ccc2nc(-c3ccc(C)o3)c(NC3CCCC3)n2c1,inactive
10,Cc1ccc(NS(=O)(=O)c2cc3c(cc2Br)NC(=O)CO3)cc1C,inactive
11,CSc1cc2c(s1)c1cnn(Cc3cccc(N)c3)c(=O)c1n2C,inactive
12,COc1cccc(N2C(=O)c3ccccc3C2=O)c1,inactive
13,O=C1CCc2cc([S+](=O)([O-])Nc3ccc(N[S+](=O)([O-])c4ccc5c(c4)CCC(=O)N5)cc3)ccc2N1,inactive
14,Cc1ccc(-c2nc3ccccn3c2Nc2ccccc2C)o1,inactive
15,O=S1(=O)N=C(Oc2ccc(Cl)cc2)c2ccccc21,inactive
16,Cn1c2cc(S(C)=O)sc2c2cnn(Cc3cccc(O)c3)c(=O)c21 (stereo not drawn),inactive
17,Cc1ccn2c(NCc3ccco3)c(-c3ccccc3)nc2c1,inactive

row,Compound,outcome
1,O=C1CCc2cc(S(=O)(=O)Nc3cccc4ccccc34)ccc2N1,inactive
2,Cc1ccc(Nc2c(-c3ccc(C)o3)nc3ccccn23)cc1,inactive
3,O=C1c2ccccc2C(=O)N1c1ccc2ncccc2c1,inactive
4,Cc1ccc(NS(=O)(=O)c2cc3c(cc2Cl)CCC(=O)N3)cc1C,inactive
5,O=C1CCc2cc(S(=O)(=O)Nc3ccccc3Cl)ccc2N1,inactive
6,Cc1ccc(Cl)cc1NS(=O)(=O)c1cc2c(cc1Cl)CCC(=O)N2,inactive
7,Cc1ccc2nc(-c3cccs3)c(Nc3ccccc3)n2c1,inactive
8,Cc1ccc(-c2nc3cnccn3c2Nc2ccc(C(C)C)cc2)o1,inactive
9,O=C1c2ccccc2C(=O)N1c1cncc2ccccc12,inactive
10,Cc1c(Cl)cccc1NS(=O)(=O)c1cc2c(cc1F)NC(=O)CC2,inactive
11,O=C1c2ccccc2C(=O)N1Cc1ccccn1,inactive
12,Cc1ccc(NS(=O)(=O)c2ccc3c(c2)CC(=O)N3)cc1C,inactive
13,Cc1ccc(NS(=O)(=O)c2ccc3c(c2)CCO3)cc1C,inactive
14,Cc1ccc(Nc2c(-c3ccsc3)nc3c(C)cccn23)cc1,inactive
15,O=C1CCc2cc(S(=O)(=O)Nc3ccccn3)ccc2N1,inactive
16,O=C1CCc2cc(S(=O)(=O)Nc3ccc4ccccc4c3)ccc2N1,inactive
